The values below come from PubChem BioAssay (Tox21).

Results filed as inconclusive are left out. Entries that show only a call come without a potency. Activity calls are given as the source filed them. Calls follow the shape of the dose curve; as a rule, active = well fitted inhibition curve with a large enough effect in the signal ratio in the repeat runs (not every such curve was filed as active); inconclusive = weak or mixed curves, or effect the other way; inactive = no such curve, though single readings can be large or run the other way; the % refers to the signal ratio.
Potency is read from the fitted curve at half-maximal effect.

Sequence of Bile acid receptor (Homo sapiens) (Q96RI1 whole entry, looked up): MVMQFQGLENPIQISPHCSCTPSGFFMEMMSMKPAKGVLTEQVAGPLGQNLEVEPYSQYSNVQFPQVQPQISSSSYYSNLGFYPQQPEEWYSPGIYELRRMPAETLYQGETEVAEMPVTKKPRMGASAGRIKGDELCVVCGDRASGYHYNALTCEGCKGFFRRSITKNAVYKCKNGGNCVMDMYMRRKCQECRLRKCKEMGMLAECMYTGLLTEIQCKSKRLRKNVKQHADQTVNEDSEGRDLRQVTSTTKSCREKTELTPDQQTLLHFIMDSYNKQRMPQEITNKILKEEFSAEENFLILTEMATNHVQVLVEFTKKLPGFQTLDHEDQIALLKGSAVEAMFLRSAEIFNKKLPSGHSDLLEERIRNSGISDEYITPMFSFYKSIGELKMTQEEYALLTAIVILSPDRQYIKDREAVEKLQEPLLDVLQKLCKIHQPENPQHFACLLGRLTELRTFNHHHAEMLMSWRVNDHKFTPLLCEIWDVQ

The assay deals with Bile acid receptor (Homo sapiens) (UniProt Q96RI1). The experiment in a line: qHTS assay to identify small molecule antagonists of the farnesoid-X-receptor (FXR) signaling pathway (AID 743217). Particulars: HEK293T FXR-UAS-bla, beta-lactamase ratio, CDCA-stimulated, 16 h; series mostly up to 62.6 µM. The source says:
U.S. Tox21 Program National Center for Advancing Translational Sciences [NCATS] NIH Chemical Genomics Center [NCGC] U.S. Environmental Protection Agency [EPA] National Institutes of Environmental Health Sciences [NIEHS] National Toxicology Program [NTP] U.S. Food and Drug Administration [FDA] Tox21 Assay Overview: The farnesoid-X-receptor (FXR), a nuclear hormone receptor, is highly expressed in liver, intestine, kidney and adrenal cortex. Natural ligands of FXR are the bile acids (Cholic acid, Chenodeoxy cholic acid etc). FXR is an important regulator of diverse metabolic pathways, including the bile acid homeostasis, lipid and glucose metabolisms. FXR regulates the expression of target genes by binding either as a monomer or as a heterodimer with the retinoid X receptor (RXR). Numerous studies have reported that FXR exerts protective function during cholestasis, diabetes, liver regeneration, and cancer. To identify compounds that inhibit FXR signaling, GeneBLAzer FXR-UAS-bla HEK 293T cell line (Invitrogen, Carlsbad, CA) containing a beta-lactamase reporter gene under the control of a UAS response element was used to screen the Tox21 10K compound library.
Tox21 Assay Protocol Summary: FXR-bla cells were dispensed at 5000 cells/5uL/well in 1536-well black wall/clear bottom plates using a Multidrop Combi (Thermo Fisher Scientific, Waltham, MA) dispenser. After the assay plates were incubated at 37C and 5% CO2 for 5 h, 23 nL of compounds dissolved in DMSO, positive controls or DMSO only was transferred to the assay plate by a Pintool station (Kalypsys, San Diego, CA), followed by addition of 1 uL Chenodeoxycholic acid (50 uM, final concentration in the wells). The assay plates were incubated at 37C for 16 h. After 1 uL of LiveBLAzerTM B/G FRET substrate was added using a Bioraptr Flying Reagent Dispenser (FRD) workstation (Beckman Coulter, Indianapolis, IN), the plates were incubated at room temperature for 2 h, and fluorescence intensity was measured by an Envision plate reader (PerkinElmer, Shelton, CT).
Regarding `C/C=C/C=C/CCCCCCCO`, the Potency result is “inactive”.

On to `NC(=O)Nc1ccc(Cl)c(Cl)c1`, for which the Potency result was “inactive”.

As to `NC(=O)N(O)[C@@H]1COc2cc(OCc3ccccc3)ccc21`, the Potency entry is “inactive”.

`CC(C)OCC1CO1` (stereo not given): the Potency entry is “inactive”.

Turning to `COC(=O)c1cc(S(N)(=O)=O)ccc1OC`, the Potency entry was “inactive”.

Consider `CC(=O)Oc1ccc2c(c1)CC[C@@H]1[C@@H]2CC[C@]2(C)[C@@H](O)CC[C@@H]12`, for which the Potency was 29.8 µM (active).

As to `C[N+]1(C)CCC(=C(c2ccccc2)c2ccccc2)CC1`, the Potency result was “inactive”.

On to `CCCCCC=CCC=CCCCCCCCC(=O)OCC`, for which the Potency entry is “inactive”.

Turning to `CN(C)CCOC1=Cc2ccccc2Sc2ccc(Cl)cc21`, the Potency entry was “inactive”.

Consider `N#C[C@@H]1C[C@@H]2C[C@@H]2N1C(=O)[C@@H](N)C12CC3CC(CC(O)(C3)C1)C2`, for which the Potency result was “inactive”.

Turning to `c1ccc(COCc2ccccc2)cc1`, the Potency entry is “inactive”.

`Oc1ccc(Nc2ccccc2)cc1`: the Potency entry is “inactive”.

On to `O=C(c1ccc(O)cc1)c1ccc(Cl)cc1`, for which the Potency result was “inactive”.

On to `C=CCCCCCCCCCCCCCCCC`, for which the activity change, negative = inhibition is -5.71% [at 5.95 µM] (inactive).

In the case of `CC1(C)C2=CCCC(C)(C)[C@]23CC[C@H]1C3`, the Potency result was “inactive”.

As for `Cc1cc(O)c2c(O)c3c(O)cccc3cc2c1`, the Potency entry is “inactive”.

With `CCCCC/C(=C\c1ccccc1)CO`, the Potency entry is “inactive”.

In the case of `Oc1cc(O)c(Cl)cc1Cl`, the Potency result was “inactive”.

Consider `CC(=O)[C@H]1CC[C@H]2[C@@H]3C[C@H](C)C4=CC(=O)CC[C@]4(C)[C@H]3[C@@H](O)C[C@]12C`, for which the Potency result is “inactive”.

With `CC(C)(C)C(=O)C(Oc1ccc(Cl)cc1)n1ccnc1` (stereo not given), the Potency entry was “inactive”.

For `O=C(Nc1ccc([N+](=O)[O-])cc1)Nc1ccc([N+](=O)[O-])cc1`, the Potency result was “inactive”.

Regarding `Cc1cc(O)c(C(C)C)cc1Cl`, the Potency result is “inactive”.

As to `O=C(O)c1c(O)c(-c2ccccc2)nc2ccccc12`, the Potency is 16.8 µM (active).

On to `Cc1occc1C(=O)Nc1ccc(C(=O)N2CCC(F)(F)/C(=C\C(=O)N3CCC(N4CCCCC4)CC3)c3ccccc32)cc1`, for which the Potency entry was “inactive”.

As to `COC(=O)c1cc(Cl)ccc1NS(=O)(=O)C(F)(F)F`, the Potency result was “inactive”.

With `CCCCCCCCCOC(C)=O`, the Potency result was “inactive”.

In the case of `NCC1CCCC(CN)C1` (stereo not given), the Potency entry is “inactive”.

Turning to `Fc1ccccc1[C@@H](F)COC1CCC(Nc2ncnc3[nH]ncc23)CC1` (stereo not given in full), the Potency was 43.6 µM (active).

With `CC1CC(=O)NN=C1c1ccc(NCC(C)(C)NCC(O)COc2cc(Cl)ccc2C#N)cc1` (stereo not given), the Potency entry was “inactive”.

In the case of `O=C(CS)OCCOC(=O)CS`, the Potency result was “inactive”.

Take `Nc1ccc(C(=O)OCCCOC(=O)c2ccc(N)cc2)cc1`: the Potency entry was “inactive”.

As to `CCC(=O)OC/C=C/c1ccccc1`, the Potency entry is “inactive”.

Consider `CCCCC(=O)O[C@]1(C(=O)CO)CC[C@H]2[C@@H]3CCC4=CC(=O)CC[C@]4(C)[C@H]3[C@@H](O)C[C@@]21C`, for which the Potency entry was “inactive”.

Take `CCCC(=O)O[C@]1(C(=O)COC(=O)CC)CC[C@H]2[C@@H]3CCC4=CC(=O)CC[C@]4(C)[C@H]3[C@@H](O)C[C@@]21C`: the Potency result is “inactive”.

With `CCCCC(CC)CNCC(CC)CCCC` (stereo not given), the Potency result was “inactive”.

With `CC1=C(C=O)C(C)(C)CCC1`, the Potency result is “inactive”.

In the case of `Cc1cc(OI)c(C(C)C)cc1-c1cc(C(C)C)c(OI)cc1C`, the Potency entry was “inactive”.

Turning to `CC#N`, the Potency result was “inactive”.

On to `C=C(C)C(=O)OCCOC(=O)CC(C)=O`, for which the Potency result is “inactive”.

On to `C=CC(C)(C)CC(=O)OC`, for which the Potency entry is “inactive”.
